Sampled rows, rich in hits. Any-hit rate of the full collection: about 28%.
PLK1 inh = blocks human PLK1 kinase activity; P53350; recombinant PLK1 kinase, TR-FRET peptide phosphorylation; inhibition, % at 10 µM; actives 0.53% (n = 97,000); AID 619;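 active = inhibition of 50% or more in the single-concentration screen; inactive = inhibition below 50%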;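 also: 0% = DMSO max control and 100% = H-89 dihydrochloride min control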
CYP2C19 inhib = blocks human cytochrome P450 2C19 | AID 778 | P33261 | actives 21% (n = 96,000) | inhibition, % at 5 µM | CYP2C19 Supersomes, luciferin-H EGE luminescence, 30 min;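 active = CYP2C19 inhibition above a set limit at 5 µM in the primary screen, cut at about 50% in these data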;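 also: plate controls were negative control wells for no effect and 2.5 mM tranylcypromine positive control for full effect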
CYP2C19 activ = cytochrome P450 2C19 (human) activation. recombinant CYP2C19, luciferin-H EGE luminescence; stronger effect = higher value; 0 = fully inhibited enzyme, 1 = untreated enzyme. activation factor at 5 µM. 96,000 tested, under 10 active;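 active = activation factor of at least 2 at 5 µM in the primary screen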;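 also: 0 = wells with 2.5 mM tranylcypromine and 1 = vehicle-only wells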
PLK1 PBD inh = inhibitors of human Plk1 polo box domain binding. P53350. Plk1 PBD phosphopeptide binding, fluorescence polarization. inhibition, %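 (tested at about 20 µM)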. actives 0.13% (n = 97,000); in the data active = inhibition above about 34%, passing the limit was not always enough
CYP2C9 inhib = human CYP2C9 inhibition. actives 20% (n = 96,000). P11712. CYP2C9 Supersomes, luciferin-H conversion, luminescence. inhibition, % at 5 µM;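 active = blocking of liver enzyme CYP2C9 beyond about 50% at 5 µM, limit read from the data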
Target sequence (P11712 whole entry, looked up): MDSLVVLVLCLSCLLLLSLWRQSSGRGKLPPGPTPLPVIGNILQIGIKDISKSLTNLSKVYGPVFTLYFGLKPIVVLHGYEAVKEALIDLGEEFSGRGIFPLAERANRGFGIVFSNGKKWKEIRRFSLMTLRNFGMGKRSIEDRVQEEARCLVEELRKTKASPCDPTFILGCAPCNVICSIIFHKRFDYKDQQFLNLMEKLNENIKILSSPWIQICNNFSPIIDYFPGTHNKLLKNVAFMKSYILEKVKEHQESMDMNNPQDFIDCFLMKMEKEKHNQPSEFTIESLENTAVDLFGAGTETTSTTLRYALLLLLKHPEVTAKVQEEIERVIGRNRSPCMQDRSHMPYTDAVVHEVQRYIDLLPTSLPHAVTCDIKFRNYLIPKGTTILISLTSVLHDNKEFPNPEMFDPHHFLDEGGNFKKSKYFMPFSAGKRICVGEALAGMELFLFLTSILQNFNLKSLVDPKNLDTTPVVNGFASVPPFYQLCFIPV
CYP2C9 activ = CYP2C9 (human) activation; activation factor at 5 µM; actives 1.4% (n = 96,000); P11712; recombinant CYP2C9, luciferin-H conversion, luminescence; stronger effect = higher value; factor 1 = untreated enzyme, 0 = blocked;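 active = activation factor of 2 or more for CYP2C9 at a 5 µM dose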;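 also: 0 = sulfaphenazole-blocked wells and 1 = vehicle-only wells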
* marks the source's active call; other numbers are inactive results; nt = not tested or not shown.

SMILES	PLK1 inh	CYP2C19 inhib	CYP2C19 activ	PLK1 PBD inh	CYP2C9 inhib	CYP2C9 activ
CCOC(=O)C1CCCN(C(=S)Nc2ccc(C)cc2C)C1 (stereo not given)	-15	84*	0.2	5	36	0.6
COc1ccc(CCC(=O)Nc2ccc3c(c2)OCCO3)cc1	-6	6	0.9	5	32	0.7
COc1ccc2c(CC(=O)OCC(=O)c3ccc(F)cc3)coc2c1	-4	6	0.9	22	-3	1
Cc1oc(-c2ccccc2F)nc1CS(=O)CC(=O)NCc1cccs1 (stereo not given)	62*	53*	0.5	-6	63*	0.4
CC(Sc1nc(-c2ccccc2)cc(C(F)(F)F)n1)C(=O)NCCN1CCOCC1 (stereo not given)	-4	12	0.9	-23	3	1
c1ccc(CCNc2ncnc3scc(C4COc5ccccc5O4)c23)cc1 (stereo not given)	-6	57*	0.4	18	73*	0.3
CCOc1ccc(C(=O)NC(=S)N(Cc2ccccc2)Cc2ccccc2)cc1	-12	29	0.7	-9	53*	0.5
O=C(C1CCCCC1)N1CCN(S(=O)(=O)c2ccc(Br)cc2)CC1	1	8	0.9	-2	8	0.9
Clc1ccc(CSc2nnc(/C=C/c3ccccc3)o2)cc1	-3	9	0.9	-16	14	0.9
O=C(NCCC1=CCCCC1)c1ccc(CN2CCOCC2)cc1	11	nt	nt	22	nt	nt
COc1ccc(C2C(C(=O)NCCN3CCOCC3)c3ccccc3C(=O)N2C)cc1OC (stereo not given)	-22	-7	1.1	-42	14	0.9
CCOc1ccc(N=C(NC#N)SCC(=O)NC2CC2)cc1	-8	39	0.6	-5	-13	1.1
CC(/C=N/NC(=O)c1ccncc1)=C\c1ccccc1	-9	81*	0.2	35	79*	0.2
Cc1cc(C)cc(NC(=O)CCc2nc3ccccc3[nH]2)c1	-10	1	1	-8	-29	1.3
O=C(CN1CCc2ccccc2C1)c1cccs1	-10	92*	0.1	7	24	0.8
FC(F)(F)c1cccc(N2CCN(Cc3ccoc3)CC2)c1	-8	67*	0.3	-11	54*	0.5
Cc1cccc2cc(CN(Cc3ccccc3)C(=O)N3CCOCC3)c3nnnn3c12	-12	nt	nt	-38	nt	nt
CCCCOc1ccc(CNC(=S)N/N=C/c2ccc(OC)c(OC)c2)cc1	-2	8	0.9	-12	60*	0.4
CCOC(=O)N1CCC(NS(=O)(=O)c2cc(Br)cc3c2N(C(=O)CC)CC3)CC1	nt	21	0.8	nt	3	1
CCCCNC(=O)c1onc(CSc2cccc(Cl)c2)c1C(=O)O	-8	28	0.7	18	84*	0.2
C=CCOc1ccc2c(c1)c(S(=O)(=O)c1ccc(C)cc1)cn2COC	-6	89*	0.1	20	37	0.6
COc1ccc(OC)c(CN2CCN(C(=O)c3cccs3)CC2)c1	-8	91*	0.1	16	70*	0.3
Cc1noc(C)c1COC(=O)c1cc(=O)[nH]c2ccccc12	-14	60*	0.4	1	80*	0.2
CC(C)CNc1nnnc2c1sc1nc(N3CCOCC3)c3c(c12)CC(C)(C)SC3	-11	34	0.7	26	81*	0.2
COc1ccccc1N1CCN(C(c2ccc(F)cc2)c2nnnn2C(C)C)CC1 (stereo not given)	nt	52*	0.5	nt	46	0.5
SMILES	PLK1 inh	CYP2C19 inhib	CYP2C19 activ	PLK1 PBD inh	CYP2C9 inhib	CYP2C9 activ
CCCCOc1ccc(C(CC(=O)NC)C(=O)O)cc1 (stereo not given)	-5	6	0.9	-12	11	0.9
CCOc1ccccc1N1CCN(S(=O)(=O)c2cccc3nsnc23)CC1	-7	94*	0.1	10	70*	0.3
COC(=O)c1cc2sccc2n1Cc1ccc(C)cc1	-1	6	0.9	19	18	0.8
Fc1ccc(CNc2cnccn2)cc1	-3	10	0.9	-5	17	0.8
CCSc1nnc(NC(=O)c2c(-c3ccccc3Cl)noc2C)s1	-6	100*	0	-5	95*	0.1
COC(=O)c1coc(-c2ccc(OC)cc2)c1C(=O)OC	2	63*	0.4	-24	19	0.8
CCn1c(SCC(=O)Nc2ccccc2C(=O)OC)nnc1-c1cccc(C)c1	-2	99*	0	-5	68*	0.3
O=C(Cc1ccccc1)NCC1COc2ccccc2O1 (stereo not given)	-8	nt	nt	-20	nt	nt
COc1ccc(S(=O)(=O)N(CC(=O)NCC2CCCO2)c2ccccc2)cc1OC (stereo not given)	-4	33	0.7	-8	29	0.7
Fc1ccccc1N1CCN(C(c2ccncc2)c2nnnn2C2CCCC2)CC1 (stereo not given)	nt	86*	0.1	nt	64*	0.4
O=c1c2c3c(sc2nc2n1CCCCC2)CCCCC3	-2	18	0.8	-10	26	0.7
O=C(Cn1nnc(-c2ccccc2)n1)NCc1cccs1	-5	72*	0.3	-9	3	1
COc1ccc(OC)c(NC(=O)c2nnn(Cc3ccccc3C)c2N)c1	-8	16	0.8	11	-115	2.1*
Cn1c(CNC(=O)c2ccco2)nnc1SCC(=O)Nc1cccc(Br)c1	-10	6	0.9	8	10	0.9
CC(C)C(=O)N1CCN(c2ccccc2NC(=O)c2cccc(Cl)c2)CC1	0	22	0.8	4	30	0.7
COc1ccc(-c2nnc(SCC(=O)NC(=O)NCc3ccco3)o2)cc1	-13	52*	0.5	-12	-18	1.2
CCn1c(SCC(=O)Nc2nc(C)c(C(=O)OC)s2)nnc1C(C)C	-5	50*	0.5	7	34	0.7
COc1cc(C)c(Cl)cc1S(=O)(=O)N(C)C	-14	22	0.8	15	-68	1.7
COc1cccc(CN2CCN(Cc3cc(OC)c(OC)cc3[N+](=O)[O-])CC2)c1	-5	-8	1.1	-29	-63	1.6
C(=C\c1cccc2ccccc12)/c1nnc(-c2cccs2)o1	-12	10	0.9	18	-35	1.4
COc1ccc(-n2nc3cc(C)c(NC(=O)C(C)C)cc3n2)cc1	-18	6	0.9	12	2	1
COc1ccccc1N1CCN(C(c2ccc(N(C)C)cc2)c2nnnn2CCc2ccccc2)CC1 (stereo not given)	-6	nt	nt	-19	nt	nt
CN(CC(=O)NC1CCCCCC1)S(=O)(=O)c1ccc2c(c1)n(C)c(=O)c(=O)n2C	-17	-8	1.1	26	-4	1
CC(C)(C)c1ccccc1OCC(=O)Nc1ncn[nH]1	-8	42	0.6	10	21	0.8
O=C(CSc1nnc(COc2ccccc2)n1Cc1ccco1)Nc1ccc2c(c1)OCCO2	-4	-2	1	8	11	0.9
COc1ccc(/C=C2\C(=O)N(c3nc(-c4ccc(Br)cc4)cs3)N=C2c2ccccc2)cc1	-8	nt	nt	9	nt	nt
CCOC(=O)c1cc(-c2ccc(N)cc2)sc1N	1	54*	0.5	8	59*	0.4
COC(=O)c1ccccc1NC(=O)CSc1nc(O)cc(=O)n1C1CCCC1	-12	28	0.7	8	74*	0.3

Screening results (PubChem)
